This passage reports composite z-score, composite Z-score and z-score results from PubChem BioAssay.

The target in one experiment is Albumin (Bos taurus) (UniProt P02769). Kind of experiment: compounds binding labelled BSA control protein – biochemical, small-molecule microarray, Alexa647 label, 635/667 nm fluorescence, artefact control for SMM control protein annotation, profiling panel (AID 1118).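 Further: score merges 667 nm emission intensity and signal-to-noise per printed compound spot.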 The following applies: BSA-A647 binding, fluorescence 635 nm, higher = more signal.
Experiment [1] is described as follows: probe aXIP binding to arrayed compounds – biochemical, NeuroSMM set, 635/667 nm fluorescence, primary screen (AID 1119).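 Further: probe is the protein aXip251-270 applied at 1 µg/mL to compound-printed slides; binding of probe to printed compounds measured as 667 nm fluorescence plus signal to noise.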 The following applies: small-molecule microarray, higher = more signal, called active from +8 up or from −8 down.
A short description of experiment [2]: probe aNOTCH3 binding on compound microarray – biochemical, small-molecule microarray, 635/667 nm fluorescence, primary screen (AID 1120).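 Further: probe is a biotin-tagged antibody raised against NOTCH3 rather than NOTCH3 protein; score merges spot fluorescence near 667 nm with spot signal to noise.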 The following applies: higher = more signal.
A short description of experiment [3]: probe aNOTCH2 binding on compound microarray – biochemical, small-molecule microarray, 635/667 nm fluorescence, primary screen (AID 1121).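 Further: score merges feature fluorescence read at 667 nm with its signal to noise.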 The following applies: higher = more signal.
The target of experiment [4] is Carbonic anhydrase 2 (Homo sapiens) (UniProt P00918). Briefly: compounds binding carbonic anhydrase 2 – biochemical, small-molecule microarray, Alexa647-labelled CAII, profiling panel (AID 1122). To be noted: CAII-A647 binding fluorescence, higher = more signal.
Experiment [5] is described as follows: COS7 lysate on small-molecule microarray, probe aHis, 635 nm (AID 1123).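 Further: z-score combines 667nm fluorescence intensity with signal-to-noise per printed compound spot.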 To be noted: COS7 cell lysate, fluorescence, higher = more signal.
A short description of experiment [6]: probe aLAP1 signal on lysate-treated microarray – cell lysate, small-molecule microarray, COS7 lysate, primary screen (AID 1124).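 Further: lysate comes from COS7 cells expressing LAP1 and is applied at 0.3 µg/mL; score merges spot fluorescence near 667 nm with signal-to-noise over triplicate slides.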 To be noted: probe aLAP1, fluorescence, higher = more signal.
The subject of a further experiment is Sam68 (KHDRBS1). Briefly: compounds binding KHDRBS1 protein – biochemical, small-molecule microarray, 635 nm fluorescence, primary screen (AID 1125).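 Further: score merges 667 nm channel intensity with signal to noise over triplicate slides.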 The following applies: higher = more signal.
Experiment [7] deals with Chordin-like protein 2 (CHRDL2). Briefly: compounds binding chordin-like 2 – biochemical, small-molecule microarray, 635 nm fluorescence, primary screen (AID 1126).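 Further: printed compound slides probed with Chrdl2 protein at 4 µg/mL for 1 h at 4 C; score merges 667 nm emission intensity with signal to noise over three replicate slides.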 To be noted: fluorescence 635 nm, higher = more signal.
Experiment [8] has as its target Concanavalin-A (Canavalia ensiformis) (UniProt P02866). Briefly: compounds binding concanavalin A lectin – biochemical, small-molecule microarray, Alexa647 label, 635 nm, artefact control for SMM control protein annotation, primary screen (AID 1127).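 Further: z combines 667 nm emission intensity with signal-to-noise across three replicate slides.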 To be noted: ConA-A647 binding fluorescence, higher = more signal.
Experiment [9] is described as follows: compounds binding Alexa647 anti-His antibody – biochemical, small-molecule microarray, 635 nm fluorescence, artefact control for SMM control protein annotation, primary screen (AID 1128).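 Further: score merges feature fluorescence with signal-to-noise for each printed compound spot.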 To be noted: higher = more signal.
In experiment [10] the test system is Human papillomavirus type 1a E7 protein (residues 1-88). Briefly: HPV1a E7 small-molecule binders, primary screen, biochemical, small-molecule microarray, residues 1-88, 635 nm (AID 1129). To be noted: small-molecule microarray binding, fluorescence 635 nm; higher = more signal.
In experiment [11] the target is Focal adhesion kinase 1 (Homo sapiens) (UniProt Q05397). Briefly: PTK2 protein binding on printed compound slides – biochemical, small-molecule microarray, 635/667 nm fluorescence, BSA, DTT, primary screen (AID 1130).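 Further: composite of spot emission at 667 nm and signal to noise over triplicate slides.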 The following applies: 635 nm fluorescence, higher = more signal.
Experiment [12] relates to Fibrinogen (Alexa647-labelled). Briefly: Alexa647-fibrinogen binding to printed small molecules – biochemical, small-molecule microarray, 635/667 nm fluorescence, artefact control for SMM control-protein annotation, profiling panel (AID 1131).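 Further: z-score merges 667 nm fluorescence with per-spot signal-to-noise over triplicate slides.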 To be noted: fibrinogen-A647 binding fluorescence, higher = more signal.
The target of experiment [13] is Follistatin (Homo sapiens) (UniProt P19883). Briefly: FST protein binding to printed compounds – biochemical, small-molecule microarray, 635/667 nm fluorescence, primary screen (AID 1132). The following applies: 635 nm fluorescence, higher = more signal.
The target in experiment [14] is Fibroblast growth factor 2 (Homo sapiens) (UniProt P09038). Kind of experiment: basic fibroblast growth factor binding to printed compounds – biochemical, small-molecule microarray, 635/667 nm fluorescence, primary screen (AID 1133). The following applies: FGF2, fluorescence 635/667, higher = more signal.
Experiment [15] in a line: JC-1 mitochondrial potential readout, lung cancer cells – cell-based, A549, JC-1 fluorescence, basal, 24 h, 100 nL, profiling panel (AID 1138).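 Further: A549 lung adenocarcinoma cells under basal conditions with no added stimulus; test concentration not given here.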 To be noted: higher = more signal.
The test system of another experiment is Lefty1. Briefly: Lefty1 protein binding to printed compounds – biochemical, small-molecule microarray, 635/667 nm fluorescence, primary screen (AID 1139). To be noted: fluorescence 635/667, higher = more signal.
For experiment [16], the system named is wheat germ agglutinin (Triticum aestivum), Alexa647-labelled. Briefly: Alexa647-WGA lectin binding to printed small molecules – biochemical, small-molecule microarray, 635/667 nm fluorescence, artefact control for SMM control-protein annotation, profiling panel (AID 1140).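 Further: score merges 667 nm feature emission with signal to noise over triplicate slides.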 To be noted: WGA-A647 binding, 635 nm fluorescence, higher = more signal.
Experiment [17] has as its target Luciferin 4-monooxygenase (Photinus pyralis) (UniProt P08659). Briefly: inhibition of purified Photinus pyralis luciferase – biochemical, luminescence, purified enzyme, 2006 set, primary screen (AID 1141).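 Further: cell-free assay with purified firefly luciferase at 100 ng per well in PBS; test concentration not given here.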 To be noted: purified firefly luciferase, SteadyGlo luminescence, 30 min; higher = more signal, called active from +8 up or from −8 down.

The source made the active and inactive calls.

Sequence of Focal adhesion kinase 1 (Homo sapiens) (Q05397 whole entry, looked up): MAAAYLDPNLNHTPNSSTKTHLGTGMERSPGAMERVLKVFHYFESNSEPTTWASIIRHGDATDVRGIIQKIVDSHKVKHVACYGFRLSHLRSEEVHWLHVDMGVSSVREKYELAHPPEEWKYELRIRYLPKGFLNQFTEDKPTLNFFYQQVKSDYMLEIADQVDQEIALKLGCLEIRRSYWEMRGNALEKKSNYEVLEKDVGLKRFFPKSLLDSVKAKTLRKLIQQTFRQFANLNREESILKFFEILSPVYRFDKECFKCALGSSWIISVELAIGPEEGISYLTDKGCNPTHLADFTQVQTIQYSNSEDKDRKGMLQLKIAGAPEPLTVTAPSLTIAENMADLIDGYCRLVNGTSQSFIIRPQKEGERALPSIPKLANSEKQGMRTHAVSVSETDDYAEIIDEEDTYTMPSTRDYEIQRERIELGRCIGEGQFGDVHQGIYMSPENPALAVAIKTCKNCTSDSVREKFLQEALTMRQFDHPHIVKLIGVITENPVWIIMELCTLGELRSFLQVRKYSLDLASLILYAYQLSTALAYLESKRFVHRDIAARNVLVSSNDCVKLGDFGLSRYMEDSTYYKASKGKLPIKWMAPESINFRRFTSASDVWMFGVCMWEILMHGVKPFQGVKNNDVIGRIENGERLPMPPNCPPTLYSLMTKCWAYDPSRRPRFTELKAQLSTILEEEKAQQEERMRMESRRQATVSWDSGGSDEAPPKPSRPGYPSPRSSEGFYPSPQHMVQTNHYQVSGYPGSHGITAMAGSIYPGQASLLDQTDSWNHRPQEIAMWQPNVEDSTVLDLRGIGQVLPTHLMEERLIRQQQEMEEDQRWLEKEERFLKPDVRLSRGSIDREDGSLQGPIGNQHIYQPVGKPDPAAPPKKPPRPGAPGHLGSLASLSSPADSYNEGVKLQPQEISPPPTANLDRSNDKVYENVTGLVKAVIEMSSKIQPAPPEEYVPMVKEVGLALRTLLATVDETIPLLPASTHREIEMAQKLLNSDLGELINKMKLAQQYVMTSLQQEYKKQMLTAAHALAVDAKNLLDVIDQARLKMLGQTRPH
Sequence of Follistatin (Homo sapiens) (P19883 whole entry, looked up): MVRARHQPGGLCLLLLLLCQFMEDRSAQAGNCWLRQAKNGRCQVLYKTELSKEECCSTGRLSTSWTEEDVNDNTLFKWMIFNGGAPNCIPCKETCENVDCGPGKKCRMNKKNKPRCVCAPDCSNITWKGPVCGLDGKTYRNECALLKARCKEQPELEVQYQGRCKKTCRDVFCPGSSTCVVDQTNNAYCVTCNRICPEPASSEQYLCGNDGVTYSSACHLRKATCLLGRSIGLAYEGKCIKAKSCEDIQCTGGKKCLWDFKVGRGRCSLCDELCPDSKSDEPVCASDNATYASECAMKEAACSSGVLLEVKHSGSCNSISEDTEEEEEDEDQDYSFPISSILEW
Sequence of Luciferin 4-monooxygenase (Photinus pyralis) (P08659 whole entry, looked up): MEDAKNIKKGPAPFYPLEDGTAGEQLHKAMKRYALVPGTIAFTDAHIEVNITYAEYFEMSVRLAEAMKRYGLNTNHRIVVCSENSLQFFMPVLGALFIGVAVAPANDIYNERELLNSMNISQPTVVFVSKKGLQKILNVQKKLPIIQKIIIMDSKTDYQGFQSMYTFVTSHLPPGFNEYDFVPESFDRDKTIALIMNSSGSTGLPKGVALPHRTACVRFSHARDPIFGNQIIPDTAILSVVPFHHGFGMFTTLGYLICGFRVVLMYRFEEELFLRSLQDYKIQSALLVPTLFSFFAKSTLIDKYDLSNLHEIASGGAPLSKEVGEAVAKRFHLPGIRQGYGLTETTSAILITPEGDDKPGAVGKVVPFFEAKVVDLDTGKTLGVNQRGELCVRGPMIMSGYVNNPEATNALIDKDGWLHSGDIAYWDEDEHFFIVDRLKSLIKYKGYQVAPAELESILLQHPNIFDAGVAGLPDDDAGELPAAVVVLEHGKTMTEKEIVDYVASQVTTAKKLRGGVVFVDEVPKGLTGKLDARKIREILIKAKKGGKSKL
Sequence of Concanavalin-A (Canavalia ensiformis) (P02866 whole entry, looked up): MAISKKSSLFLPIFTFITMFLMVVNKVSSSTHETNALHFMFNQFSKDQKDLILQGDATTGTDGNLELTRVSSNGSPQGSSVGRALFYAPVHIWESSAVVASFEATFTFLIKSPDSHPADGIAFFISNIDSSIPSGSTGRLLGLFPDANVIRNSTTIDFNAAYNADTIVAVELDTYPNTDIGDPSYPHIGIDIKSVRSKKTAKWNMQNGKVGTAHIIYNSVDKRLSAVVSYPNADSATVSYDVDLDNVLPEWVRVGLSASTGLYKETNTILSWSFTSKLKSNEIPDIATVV
Sequence of Albumin (Bos taurus) (P02769 whole entry, looked up): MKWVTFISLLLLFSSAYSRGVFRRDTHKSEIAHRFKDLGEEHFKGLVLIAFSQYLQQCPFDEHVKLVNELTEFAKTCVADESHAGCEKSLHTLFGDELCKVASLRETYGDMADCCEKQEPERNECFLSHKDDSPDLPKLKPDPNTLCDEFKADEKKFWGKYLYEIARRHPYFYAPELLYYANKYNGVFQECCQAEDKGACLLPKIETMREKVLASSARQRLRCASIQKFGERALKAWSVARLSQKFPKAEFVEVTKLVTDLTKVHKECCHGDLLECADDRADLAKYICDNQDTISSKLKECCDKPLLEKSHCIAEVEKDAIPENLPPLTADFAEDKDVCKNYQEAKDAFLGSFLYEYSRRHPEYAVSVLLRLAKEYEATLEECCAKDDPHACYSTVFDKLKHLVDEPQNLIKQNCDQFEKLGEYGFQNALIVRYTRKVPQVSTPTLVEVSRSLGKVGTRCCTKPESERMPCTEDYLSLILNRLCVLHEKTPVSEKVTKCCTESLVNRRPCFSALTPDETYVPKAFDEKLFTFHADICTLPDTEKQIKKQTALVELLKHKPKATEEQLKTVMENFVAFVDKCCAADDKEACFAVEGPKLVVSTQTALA
Sequence of Fibroblast growth factor 2 (Homo sapiens) (P09038 whole entry, looked up): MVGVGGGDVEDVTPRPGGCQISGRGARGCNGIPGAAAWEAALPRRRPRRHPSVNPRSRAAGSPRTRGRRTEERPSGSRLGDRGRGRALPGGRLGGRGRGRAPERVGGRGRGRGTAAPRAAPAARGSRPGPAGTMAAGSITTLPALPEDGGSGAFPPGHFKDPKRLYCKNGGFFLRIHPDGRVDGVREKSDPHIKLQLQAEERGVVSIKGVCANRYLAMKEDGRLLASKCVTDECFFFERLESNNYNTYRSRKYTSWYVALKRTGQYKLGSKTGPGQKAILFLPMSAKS

Take `O=C1[C@H]2[C@H]3[C@H](O)[C@H](O)CC(=NOCc4ccccc4)[C@H]3CC[C@H]2C(=O)N1C[C@@H]1CCCO1`: the composite z-score is 0.5 with Albumin (Bos taurus); 0.132 in [2]; -0.12 in experiment [3]; 0.432 in experiment [4]; 0.469 in [5]; 0.491 in [6]. The composite z-score is 0.232 in the experiment with Sam68 (KHDRBS1); 0.312 in [7]; 0.652 in [8]; 0.216 in experiment [9]; 0.586 in experiment [10]; -0.0074 in [11]. In addition, the composite z-score in [12] was found to be 0.953; in [13], 0.393; in experiment [14] it was 1.12; with Lefty1 it was 0.249; in experiment [16], 0.352. Moreover, the composite Z-score in experiment [1] is 0.324 (inactive). The figures for the z-score in experiment [15] and in [17] were -0.877 and 0.949 (inactive), respectively.
Take `C=C(/C(=C/C[C@@H](OC(=O)c1ccncc1)c1ccc(OCCO)cc1)c1cnc2ccccc2c1)C(C)C`: the composite z-score in the experiment with Albumin (Bos taurus) is 0.155; in [2], 0.201; in experiment [3], -0.134; in experiment [4], 0.675; in experiment [5] it was -0.842; in [6], 0.727. Further, the composite z-score with Sam68 (KHDRBS1) is 1.22; in [7] it was 0.952; in [8], 1.08; in experiment [9], 1.03; in [10], 1.13; in experiment [11], -0.616. The composite z-score turned out to be 0.806 in experiment [12]; 1.43 in experiment [13]; 1.17 in [14]; 1.5 in the experiment on Lefty1; 0.976 in experiment [16]. Besides, the composite Z-score in experiment [1] was -0.128 (inactive). The figures for the z-score in experiment [15] and in experiment [17] were 0.809 and -2.06 (inactive), respectively.
For `COC(=O)[C@H]1COC(c2ccc(OCCCO)cc2)=N1`, the composite z-score is 0.543 with Albumin (Bos taurus); -0.16 in experiment [2]; -0.0942 in experiment [3]; 0.523 in experiment [4]; 2.38 in experiment [5]; 0.984 in [6]. Moreover, the composite z-score with Sam68 (KHDRBS1) is -1.08; in [7], -0.0157; in experiment [8], -0.588; in experiment [9], -0.748; in [10], -0.877; in experiment [11], -0.57. The composite z-score was -4.27 in experiment [12]; 0.267 in [13]; 1.14 in experiment [14]; -0.878 with Lefty1; 0.177 in experiment [16]. Also, in experiment [1], the composite Z-score is 0.0182 (inactive). Further, the z-score in [15] is -0.765; in experiment [17], -21.6 (active).
`CC(CCC(=O)OC[C@H]1O[C@H](C#Cc2ccccc2)C=C[C@@H]1Oc1ccc(C)cc1)=NO[C@@H](C)c1cn([C@H](CO)Cc2ccccc2)nn1`: the composite z-score was 0.0449 with Albumin (Bos taurus); 0.0026 in experiment [2]; -0.0907 in experiment [3]; -0.122 in experiment [4]; -0.053 in experiment [5]; -0.592 in experiment [6]. Moreover, the composite z-score with Sam68 (KHDRBS1) was 0.297; in experiment [7], 0.145; in [8] it was 0.27; in [9] it was 1.35; in [10], 0.0769; in experiment [11], 0.0915. Moreover, the composite z-score in experiment [12] was found to be 0.716; in [13], 0.335; in [14] it was 0.61; in the experiment on Lefty1, 0.393; in experiment [16], 0.587. In addition, the composite Z-score in experiment [1] is -0.684 (inactive). In addition, the z-score in experiment [15] was -0.97; in experiment [17], 0.991 (inactive).
Take `CC(=O)C[C@H](O)[C@@H](NC(=O)OC(C)(C)C)C(C)C`: the composite z-score in the experiment with Albumin (Bos taurus) is -0.587; in experiment [2], -0.0903; in [3] it was -0.14; in [4] it was -0.424; in experiment [5] it was -0.336; in [6], -0.286. The composite z-score is -1.8 in the experiment with Sam68 (KHDRBS1); -0.405 in experiment [7]; -0.385 in experiment [8]; -0.0599 in experiment [9]; -1.54 in experiment [10]; -0.352 in experiment [11]. Besides, the composite z-score in experiment [12] is -0.454; in experiment [13] it was -0.118; in experiment [14], -0.312; in the experiment with Lefty1 it was 0.304; in [16] it was -0.644. Besides, the composite Z-score in [1] was -0.24 (inactive). Besides, the z-score in experiment [15] was -0.824; in experiment [17] it was 0.364 (inactive).
